The nature of assay [1]: qHTS assay to identify small molecule agonists of the constitutive androstane receptor (CAR) signaling pathway - cell viability counter screen (AID 1224836). Note: nearly all actives have a fitted effect of over 45% in size. Note: potency is the fitted concentration of half-maximal effect. A digest of the protocol: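 Cells were seeded and incubated 4 hrs. Compounds were added across 15 concentrations together with PK11195 at 0.75 uM final. Plates were incubated 23 hrs at 37 C. CellTiter-Fluor was added and fluorescence measured.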
For orientation: Quantitative high-throughput screening tests each substance at several concentrations.

The nature of assay [2]: qHTS assay to identify small molecule antagonists of the constitutive androstane receptor (CAR) signaling pathway - cell viability counter screen (AID 1224837). Note: nearly all actives have a fitted effect of over 45% in size. Note: potency is the fitted concentration of half-maximal effect. A digest of the protocol: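 HepG2-CYP2B6-hCAR cells, 2500/well, 4 hr pre-incubation; compound titration, 15 conc.; CITCO 50 nM final; 23 hr, 37 C/5% CO2; CellTiter-Fluor, fluorescence intensity.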
Assay [3] has as its target Nuclear receptor subfamily 1 group I member 3 (Homo sapiens) (UniProt Q14994). Kind of assay: qHTS assay to identify small molecule agonists of the constitutive androstane receptor (CAR) signaling pathway (AID 1224839).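 For activation: HepG2 cells stably carrying human CAR and a CYP2B6 luciferase reporter.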 Note: nearly all actives have a fitted effect of over 15% in size. Note: potency is the fitted concentration of half-maximal effect. Summed up: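 Cells were plated and incubated 4 hrs, then dosed with compounds at 15 concentrations. PK11195 was added to 0.75 uM final. After 24 hrs at 37 C, luciferase luminescence was measured.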

The target in assay [4] is Thyrotropin receptor (Homo sapiens) (UniProt P16473). The assay is described as follows: qHTS assay to identify small molecule agonists of the thyroid stimulating hormone receptor (TSHR) signaling pathway (AID 1224843; calls by dose curve; note: nearly all actives have a fitted effect of over 45% in size). A digest of the protocol: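 Screening of the Tox21 10K collection used HEK293 cells engineered with TSHR at 800 cells per well. After a 30-min room-temperature compound exposure, HTRF cAMP reagents were added and fluorescence recorded 1 h later.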
Thyrotropin receptor (Homo sapiens), sequence (P16473 whole entry, looked up): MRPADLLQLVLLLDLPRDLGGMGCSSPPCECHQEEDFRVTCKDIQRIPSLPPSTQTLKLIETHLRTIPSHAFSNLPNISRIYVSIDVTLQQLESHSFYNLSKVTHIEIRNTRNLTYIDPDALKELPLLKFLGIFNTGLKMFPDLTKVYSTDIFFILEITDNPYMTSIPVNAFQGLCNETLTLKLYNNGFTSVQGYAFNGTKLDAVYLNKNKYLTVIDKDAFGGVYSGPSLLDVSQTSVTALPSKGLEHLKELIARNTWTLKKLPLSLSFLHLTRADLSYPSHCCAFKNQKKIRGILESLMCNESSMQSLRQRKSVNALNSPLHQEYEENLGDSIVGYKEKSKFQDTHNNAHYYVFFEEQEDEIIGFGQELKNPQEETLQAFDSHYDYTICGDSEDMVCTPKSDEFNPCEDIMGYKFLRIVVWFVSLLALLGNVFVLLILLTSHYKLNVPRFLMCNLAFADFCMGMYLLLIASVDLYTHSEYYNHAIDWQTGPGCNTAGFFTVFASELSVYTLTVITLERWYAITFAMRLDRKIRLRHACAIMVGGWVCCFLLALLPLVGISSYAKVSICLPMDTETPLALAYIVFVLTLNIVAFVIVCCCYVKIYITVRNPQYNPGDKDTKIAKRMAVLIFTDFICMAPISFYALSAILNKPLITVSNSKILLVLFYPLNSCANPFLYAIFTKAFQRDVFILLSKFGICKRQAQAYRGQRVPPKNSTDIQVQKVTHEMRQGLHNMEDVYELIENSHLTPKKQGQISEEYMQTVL

The nature of assay [5]: qHTS assay to identify small molecule agonists of H2AX - cell viability counter screen (AID 1224847; calls by dose curve; note: top concentration of the series differs between compounds; nearly all actives have a fitted effect of over 30% in size). Summed up:
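Cytotoxicity counter screen in wild-type CHO-K1 cells: a 3 hr compound treatment at 37C across 15 concentrations, followed by CellTiter-Glo luminescence to gauge viable cells.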

Assay [6] is described as follows: qHTS RealTime-Glo MT Cell Viability Assay in HEK293 cells - 32 hour (AID 1224868). Note: nearly all actives have a fitted effect of over 50% in size. Note: potency is the fitted concentration of half-maximal effect. Summed up:
(§1)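 Reads taken at 0, 8, 16, 24, 32 and 40 h from the same wells. HEK293 cells (600/well) carried RealTime-Glo reagents from seeding, with compound added after a 5 h settle at 37 C.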

Assay [7] in a line: A CellTox Green Cytotoxicity Assay to monitor cytotoxicity in HEK293 cells - 0 hour (AID 1224869). Note: nearly all actives have a fitted effect of over 50% in size. Summed up: (§2)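 Nonlytic real-time cytotoxicity: HEK293 + CellTox Green reagent plated, 5 h preincubation, pintool compound addition (23 nL in DMSO), 37 C for 40 h, fluorescence measured at successive time points.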
The nature of assay [8]: qHTS RealTime-Glo MT Cell Viability Assay in HepG2 cells - 40 hour (AID 1224870). Note: nearly all actives have a fitted effect of over 50% in size. Note: potency is the fitted concentration of half-maximal effect. A digest of the protocol: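 Real-time viability: cells seeded at 600 per well together with NanoLuc and cell-permeant prosubstrate, compounds added after 5 h incubation. Luminescence tracked at 0, 8, 16, 24, 32 and 40 h of exposure.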
Assay [9] can be described thus: A CellTox Green Cytotoxicity Assay to monitor cytotoxicity in HEK293 cells - 40 hour (AID 1224871). Note: nearly all actives have a fitted effect of over 45% in size. Note: potency is the fitted concentration of half-maximal effect. Summed up:
as §2

A short description of assay [10]: qHTS RealTime-Glo MT Cell Viability Assay in HEK293 cells - 16 hour (AID 1224872). Note: top concentration of the series differs between compounds; nearly all actives have a fitted effect of over 50% in size. A digest of the protocol:
as §1

A short description of assay [11]: qHTS assay to identify small molecule antagonists of the estrogen related receptor signaling pathway with the pleiotropic PPARgamma coactivator (PGC) from Tox21 10K library - cell viability counter screen (AID 1224840; active = well fitted cell-killing curve with a large enough effect in the repeat runs, not every such curve was filed as active; note: nearly all actives have a fitted effect of over 40% in size; note: potency is the fitted concentration of half-maximal effect). A digest of the protocol: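 PGC/ERR cells, 2,000/well; 6 h pre-incubation 37 C/5% CO2; cpd in DMSO via pin tool; 17.5 h 37 C; CellTiter-Fluor, 30 min; fluorescence.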

Assay [12] in a line: qHTS RealTime-Glo MT Cell Viability Assay in HepG2 cells - 24 hour (AID 1224867). Note: nearly all actives have a fitted effect of over 50% in size. Summed up:
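HepG2 suspension premixed with RealTime-Glo reagents is plated at 600 cells per well and left 5 h at 37 C/5% CO2. Compounds in DMSO then go in, and bioluminescence reflecting viable cell number is recorded over 40 h.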

Assay [13] in a line: qHTS assay to identify small molecule antagonists of the estrogen related receptor signaling pathway with the pleiotropic PPARgamma coactivator (PGC) from Tox21 10K library (AID 1224841; call rule not given here; note: potency is the fitted concentration of half-maximal effect). Summed up:
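PGC/ERR cell line, 2,000 cells/well; 6 h pre-incubation 37 C/5% CO2; compounds (DMSO) pinned in; 18 h, 37 C; One-Glo, 30 min RT; luminescence.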

Assay [14] can be described thus: qHTS assay to identify small molecule agonists of the estrogen related receptor signaling pathway with the pleiotropic PPARgamma coactivator (PGC) from Tox21 10K library (AID 1224842). Note: nearly all actives have a fitted effect of over 15% in size. Note: potency is the fitted concentration of half-maximal effect. Summed up:
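Luminescence from One-Glo (30 min, room temperature) measured after PGC/ERR cells had 18 h at 37 C with pinned compound (23 nL in DMSO). Cells had been seeded at 2,000 per well and pre-incubated 6 h.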

Assay [15] in a line: qHTS assay to identify small molecule agonists of H2AX (AID 1224845; active = well fitted activation curve with a large enough effect in the signal ratio in the repeat runs, not every such curve was filed as active; the % refers to the signal ratio; note: potency is the fitted concentration of half-maximal effect). Summed up: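 Phospho-H2AX Ser139 measured by HTRF (ex 320 nm; em 665 and 620 nm) after 24 hr antibody incubation. Compounds, 15 concentrations, 0.76% DMSO, were applied to CHO-K1 cells for 3hr at 37C before lysis.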
Assay [16] can be described thus: qHTS assay to identify small molecule antagonists of the estrogen related receptor (ERR) signaling pathway from Tox21 library (AID 1224848). Note: nearly all actives have a fitted effect of over 50% in size. Note: potency is the fitted concentration of half-maximal effect. A digest of the protocol: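 Antagonist-mode screen of the Tox21 10K library in an NTP-provided ERR reporter cell line; 18 h compound exposure at 37 C, luminescence measured with ONE-Glo.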
Assay [17] can be described thus: qHTS assay to identify small molecule agonists of the estrogen related receptor (ERR) signaling pathway from Tox21 library (AID 1224849; calls by dose curve; note: nearly all actives have a fitted effect of over 15% in size). To be noted: ERR reporter cell line, ONE-Glo luciferase, 18 h. A digest of the protocol:
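ERR cells, 6 h pre-incubation 37 C/5% CO2; cpd in DMSO pinned; 18 h 37 C; ONE-Glo added, 30 min RT; luminescence read. Agonist mode, qHTS.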

The nature of assay [18]: qHTS assay to identify small molecule agonists of the hypoxia (HIF-1) signaling pathway - cell viability counter screen (AID 1224844; calls by dose curve; note: nearly all actives have a fitted effect of over 50% in size). Summed up:
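ME-180 HRE-bla cells, 2,000/well, 0.5% dialyzed FBS; 5 hr settle, 17 hr compound at 37C/5% CO2; CCF4-AM reporter read first, then CellTiter-Glo luminescence after 30 min RT.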

Assay [19] can be described thus: qHTS assay to identify small molecule agonists of the hypoxia (HIF-1) signaling pathway (AID 1224846; active = well fitted activation curve with a large enough effect in the signal ratio in the repeat runs, not every such curve was filed as active; the % refers to the signal ratio). A digest of the protocol: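 Cell line: CellSensor HRE-bla ME-180; 2,000 cells/well; 0.5% dialyzed FBS; 5 h preincubation; DMSO compound pin transfer; 17 h, 37C, 5% CO2; CCF4-AM added; bla FRET signal scored for activation.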
In assay [20] the target is Nuclear receptor subfamily 1 group I member 3 (Homo sapiens) (UniProt Q14994). The assay is described as follows: qHTS assay to identify small molecule antagonists of the constitutive androstane receptor (CAR) signaling pathway (AID 1224838).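 Note: HepG2 cells stably expressing hCAR with CYP2B6 luciferase reporter stimulated by CITCO; nearly all actives have a fitted effect of over 40% in size.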 A digest of the protocol: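 HepG2-CYP2B6-hCAR cells; 4 h pre-incubation; cpd (15 conc) + CITCO 50 nM final; 24 h, 37 C/5% CO2; ONE-Glo, luminescence.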
Nuclear receptor subfamily 1 group I member 3 (Homo sapiens), sequence (Q14994 whole entry, looked up): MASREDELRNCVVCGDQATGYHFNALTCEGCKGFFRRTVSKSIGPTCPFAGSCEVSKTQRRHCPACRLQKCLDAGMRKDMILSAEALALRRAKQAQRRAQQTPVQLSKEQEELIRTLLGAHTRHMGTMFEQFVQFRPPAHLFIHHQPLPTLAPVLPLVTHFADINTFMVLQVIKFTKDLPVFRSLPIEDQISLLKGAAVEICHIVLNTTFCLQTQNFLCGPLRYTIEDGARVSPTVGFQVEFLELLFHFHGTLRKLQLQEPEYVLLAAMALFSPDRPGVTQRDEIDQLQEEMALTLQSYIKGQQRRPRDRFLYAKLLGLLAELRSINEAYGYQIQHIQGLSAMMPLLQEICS

[21] abbreviates: at 92.4 µM (top of the series) unless noted.

The text below walks through data of PubChem BioAssay (Tox21).

Values without a mark were called inactive. Inconclusive results are not listed. Active and inactive are the calls of the source. Unless noted, calls come from the whole dose curve; as a rule, active = well fitted curve in the direction sought with a large enough effect in the repeat runs; inconclusive = weak or mixed curves; inactive = no such curve, though single readings can be large; an effect the other way counts as inactive or inconclusive.
% is set by controls: 0 for no effect and ±100 for the full control effect.

With `Cc1occc1SSc1ccoc1C`, the Potency entry in [1], in assay [2], in assay [3], in assay [4], in assay [5] and in assay [6] was “inactive” each time. Moreover, the Potency entry in assay [7], in assay [8] and in [10] was “inactive” throughout. Besides, the Potency in assay [9] was 54.9 µM (active).

Regarding `c1cc(OCC2CO2)cc(OCC2CO2)c1` (stereo unspecified), the Potency entry in [1], in assay [2], in assay [3], in assay [4], in [5] and in assay [12] was “inactive” in each case. The Potency result in [7] and in assay [9] was “inactive” in each case. The Potency was 68 µM (active) in assay [11] and 17.2 µM (active) in [6].

`CNC(=S)NN`: the Potency in assay [1] was 43.3 µM (active); in assay [2] it was 17.2 µM (active); in assay [11], 13.7 µM (active); in assay [13], 9.69 µM (active); in assay [15], 89.8 µM (active); in assay [16], 13.7 µM (active). In addition, the Potency result in assay [14], in [4], in assay [5], in assay [12], in [7] and in assay [8] was “inactive” throughout. The Potency entry in assay [10] is “inactive”. Further, the activity change, positive = activation in assay [17] (setting [21]) was -71.8%.

As for `CCCCCCCCCCCCCc1ccccc1`, the Potency result in [1], in [2], in assay [11], in assay [4], in assay [18] and in assay [15] was “inactive” throughout. For the same compound, the Potency entry in [5], in assay [12], in [7], in assay [8] and in [10] was “inactive” each time. Moreover, the outcome in [19] was inactive.

Consider `CCOC(=O)N1CCC(=C2c3ccc(Cl)cc3CCc3cccnc32)CC1`, for which the activity change, positive = activation in [17] (at 42.5 µM (top of the series)) was -46%; in assay [17] (at 92.4 µM (top of the series)) it was -60.8%.

For the compound `Cc1c(C)n(Cc2ccccc2)c2ccc(C(=O)OCCN(C)C)cc12`, the Potency result in assay [20], in assay [11], in [13], in assay [4], in [18] and in assay [16] was “inactive” in each case. The Potency result in assay [7] and in assay [10] was “inactive” each time. Also, the Potency in assay [3] is 11.9 µM (active); in assay [14], 29.8 µM (active); in assay [15] it was 6.19 µM (active); in assay [8], 23.9 µM (active). Further, the outcome in assay [19] was inactive. Also, in assay [17] (setting [21]), the activity change, positive = activation is -7.81% [at 42.5 µM].

Take `C=CC(=O)OCC(O)COc1ccccc1` (stereo unspecified): the Potency entry in assay [3], in [6], in assay [7] and in assay [10] was “inactive” each time.
